Source: PubChem BioAssay (NCATS)
Inconclusive results are not listed. Where a call stands in place of a potency, no number is given. Values without a mark were called inactive. The source made the active and inactive calls. Calls follow the shape of the dose curve; as a rule, active = well fitted inhibition curve with a large enough effect; inconclusive = small, poorly fitted or top-dose-only effect; inactive = no such curve, though single readings can be large or run the other way.

What was measured:
[1] = test system: Zika virus NS2B-NS3 protease (unlinked complex); assay: Primary screen GU Rhodamine qHTS for Zika virus inhibitors: Unlinked NS2B-NS3 protease assay (AID 1347159); also: nearly all actives have a fitted effect of over 60% in size
How it was run: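 Percent inhibition came from the 15-min rise in Rhodamine110 fluorescence (1.5 microM substrate, ~15% conversion), normalized to no-inhibitor and no-enzyme wells and Hill-fitted. Unlinked protease, 25 nM, pH 8.0 Tris buffer; compounds up to 114 microM, 15-min preincubation.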

[2] = test system: Zika virus NS2B-NS3 protease (linked construct); assay: Primary screen NINDS Rhodamine qHTS for Zika virus inhibitors (AID 1347160); also: nearly all actives have a fitted effect of over 55% in size
How it was run: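 Rhodamine110-peptide cleavage (1.5 µM substrate) by 25 nM linked NS2B-NS3 enzyme at pH 8.0 (Tris, Tween 20), after 15 min RT preincubation with compounds; 15-min fluorescence change normalized to controls and Hill-fitted.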
Potency is read from the fitted curve at half-maximal effect.

Which results are given for `C=C[C@H]1[C@H](O[C@@H]2O[C@H](CO)[C@@H](O)[C@H](O)[C@H]2O)OC=C(C(=O)OC)[C@H]1CCO`?
Potency [1]: inactive; Potency [2]: inactive

`CSCC1OC(n2cnc3c(N)ncnc32)C(O)C1O` (stereo not given) was tested. Which Potency [1] did it give?
Its Potency is “inactive”.

What about the Potency [2] of the same compound?
Its Potency is “inactive”.

For `C=C1C(OC(C)=O)CCC2(C)CC3(O)OC(=O)C(C)=C3CC12` (stereo not given), which Potency [1] is on record?
Its Potency is “inactive”.

And the Potency [2]?
The Potency was “inactive”.

How did the Potency [1] turn out when `CC1=C(C)C(=O)OC(C(C)C2C(O)CC3C4C5OC5C5(O)CC(OC6OC(CO)C(OC7OC(C)C(O)C(O)C7O)C(O)C6O)CC(O)C5(C)C4CCC32C)C1` (stereo not given) was run?
The Potency was “inactive”.

What about the Potency [2] of the same compound?
The Potency was “inactive”.

With `CC(=O)/C=C/C1(O)C(C)(C)CC(O)CC1(C)O` (stereo not given) as the compound, how does the Potency [1] read?
The Potency was “inactive”.

What about the Potency [2] of the same compound?
The Potency was “inactive”.

Which Potency [1] does the source give for `CC1=C2CC(=O)C(C)CC/C=C(\C)CC2OC1=O` (stereo not given) here?
Its Potency is “inactive”.

And the Potency [2]?
Its Potency is “inactive”.

Which results are given for `COC(=O)c1c(CC=C(C)C)c(OC2OC(CO)C(O)C(O)C2O)c2ccccc2c1OC1OC(CO)C(O)C(O)C1O` (stereo not given)?
Potency [1]: inactive; Potency [2]: inactive

How did the Potency [1] turn out when `COC(=O)C1=COC(OC2OC(CO)C(O)C(O)C2O)C2C(C)C(OC(C)=O)C(OC(=O)c3ccccc3)C12` (stereo not given) was run?
Its Potency is “inactive”.

And the Potency [2]?
Its Potency is “inactive”.

How did the Potency [1] turn out when `COC1OC(OC)C(O)(CCC2(C)C(C)CCC3(C)C2CC(O)C(O)C32CO2)C1O` (stereo not given) was run?
Its Potency is “inactive”.

What about the Potency [2] of the same compound?
The Potency was “inactive”.

For `CC1(C(=O)O)CC[C@]2(C(=O)OC3OC(CO)C(O)C(O)C3O)CC[C@]3(C)C(=CCC4[C@@]5(C)CC[C@H](OC6OCC(O)C(O)C6OC6OC(CO)C(O)C(O)C6O)C(C)(C)C5CC[C@]43C)C2C1` (stereo not given in full), which Potency [1] is on record?
The Potency was “inactive”.

What about the Potency [2] of the same compound?
The Potency was “inactive”.

With `CC(C)(O)c1ccc2c(c1)C(=O)C[C@H]1[C@](C)(C(=O)O)CCC[C@]21C` as the compound, how does the Potency [1] read?
Its Potency is “inactive”.

What about the Potency [2] of the same compound?
The Potency was “inactive”.

`COC(=O)C1=COC(O[C@@H]2O[C@H](CO)[C@@H](O)[C@H](O)[C@H]2O)/C(=C\COC(=O)/C=C/c2ccccc2)C1CC(=O)OCCc1ccc(O)cc1` (stereo not given in full) was tested. Which Potency [1] did it give?
The Potency was “inactive”.

And the Potency [2]?
The Potency was “inactive”.

`COC(=O)C(Cc1ccccc1)NC(=O)c1ccccc1` (stereo not given) was tested. Which Potency [1] did it give?
The Potency was “inactive”.

And the Potency [2]?
Its Potency is “inactive”.

Which results are given for `CC/C=C/C(O)C(O)C1=C(C)C(=O)C2(O1)C(=O)NC(OC)(C(=O)c1ccccc1)C2O` (stereo not given)?
Potency [1]: inactive; Potency [2]: inactive

Which results are given for `COc1cc2c(cc1O)CC(O)(CO)C(CO)C2c1ccc(OC2OC(CO)C(O)C(O)C2O)c(OC)c1` (stereo not given)?
Potency [1]: inactive; Potency [2]: inactive

With `CC(=O)O[C@@]1(C)[C@@H]2CC(=C(C)C)C(=O)C[C@@]2(C)CC[C@H]1OC(=O)C1(C)OC1C` (stereo not given in full) as the compound, how does the Potency [1] read?
The Potency was “inactive”.

What about the Potency [2] of the same compound?
The Potency was “inactive”.

`Cc1noc2c1-c1ccccc1C(c1ccc(Cl)cc1)=N[C@H]2CC(N)=O` was tested. Which Potency [1] did it give?
Its Potency is “inactive”.

And the Potency [2]?
The Potency was “inactive”.

Which Potency [1] does the source give for `COc1ccc(C2COc3cc(O)ccc3C2)c(O)c1OC` (stereo not given) here?
Its Potency is “inactive”.

What about the Potency [2] of the same compound?
Its Potency is “inactive”.

Which Potency [1] does the source give for `CCCNCCOc1ccc(NC(=O)c2c[nH]c3c2C(=O)CCC3)cc1F` here?
Its Potency is “inactive”.

And the Potency [2]?
The Potency was “inactive”.

What does the source list for `CC1=C2C[C@@]3(C)[C@@H](CCC[C@@H]3C)C[C@@]2(O)OC1=O`?
Potency [1]: inactive; Potency [2]: inactive

What does the source list for `C/C=C/C=C/C=C/C(=O)OC1C=C2C(O)OC(=O)[C@]2(O)[C@@]2(C)CCCC(C)(C)[C@H]12` (stereo not given in full)?
Potency [1]: 6.31 µM (active); Potency [2]: 12.6 µM (active)

For `COc1cc(CO)cc(OC)c1O[C@@H]1O[C@H](CO)[C@@H](O)[C@H](O)[C@H]1O`, which Potency [1] is on record?
Its Potency is “inactive”.

What about the Potency [2] of the same compound?
The Potency was “inactive”.

`Cn1cc(Nc2cnccc2C(=O)O)c2cccnc21` was tested. Which Potency [1] did it give?
The Potency was “inactive”.

And the Potency [2]?
Its Potency is “inactive”.

For `CC1=CC(=O)CC(C)(C)C1CO[C@@H]1O[C@H](CO)[C@@H](O)[C@H](O)[C@H]1O` (stereo not given in full), which Potency [1] is on record?
The Potency was “inactive”.

And the Potency [2]?
The Potency was “inactive”.

What does the source list for `COc1cc(-c2ccc(O)cc2)c(OC)c(O)c1C1=CC(=O)OC1CC(=O)O` (stereo not given)?
Potency [1]: inactive; Potency [2]: inactive

How did the Potency [1] turn out when `COCCCc1sc(-c2ccccc2)nc1C(=O)Nc1ccccc1-c1nc2cc(CN3CCCC3)cnc2s1` was run?
The Potency was “inactive”.

What about the Potency [2] of the same compound?
The Potency was “inactive”.

Which Potency [1] does the source give for `CC1(C)OC(=O)CC(O)C2(C)C1CC(=O)C1(C)C2C(O)CC2(C)C(c3ccoc3)OC(=O)C3OC321` (stereo not given) here?
The Potency was “inactive”.

And the Potency [2]?
Its Potency is “inactive”.

Which results are given for `C[C@@H](c1ccccc1)N(C(N)=NC#N)c1cccc2ncccc12`?
Potency [1]: inactive; Potency [2]: inactive

Which results are given for `O=C(COCC(=O)N1CCN(C(c2ccccc2)c2ccccc2)CC1)Nc1ccc(Cl)cc1C(=O)O`?
Potency [1]: 11.2 µM (active); Potency [2]: 12.6 µM (active)

What does the source list for `O=C(O)CCc1c(C(=O)O)[nH]c2cc(Cl)cc(Cl)c12`?
Potency [1]: inactive; Potency [2]: inactive

With `CC1C(=O)OCC2=CC[N+]3([O-])CCC(OC(=O)C(C)(O)C1(C)O)C23` (stereo not given) as the compound, how does the Potency [1] read?
The Potency was “inactive”.

And the Potency [2]?
The Potency was “inactive”.

For `CC(C)(O)C1CCC2(C)CCCC(C)(O)C2C1` (stereo not given), which Potency [1] is on record?
Its Potency is “inactive”.

What about the Potency [2] of the same compound?
Its Potency is “inactive”.

Which results are given for `COC(=O)CCC1(C)C(C(C)(C)O)C(O)CC2(C)Oc3c(C)c4c(c(OC)c3CC21)C(=O)OC4` (stereo not given)?
Potency [1]: inactive; Potency [2]: inactive

Which Potency [1] does the source give for `COc1cc(C(CO)CO[C@@H]2O[C@H](CO)[C@@H](O)[C@H](O)[C@H]2O)ccc1O` (stereo not given in full) here?
Its Potency is “inactive”.

What about the Potency [2] of the same compound?
Its Potency is “inactive”.

With `CC(=O)O[C@@H]1[C@H](O[C@@H]2O[C@H](CO)[C@@H](O)[C@H](O)[C@H]2O)[C@@H](O[C@@H]2O[C@@H](C)[C@H](O)[C@@H](O[C@@H]3O[C@H](CO)[C@@H](O)[C@H](O)[C@H]3O)[C@H]2O)[C@H](OC(=O)[C@]23CCC(C)(C)C[C@H]2C2=CCC4[C@@]5(C)C[C@H](O)[C@H](O[C@@H]6O[C@H](C(=O)O)[C@@H](O)[C@H](O)[C@H]6O)[C@@](C)(C(=O)O)C5CC[C@@]4(C)[C@]2(C)CC3)O[C@@H]1C` (stereo not given in full) as the compound, how does the activity change, negative = inhibition [1] read?
Its activity change, negative = inhibition is 16.2% [at 19.1 µM].

What about the Potency [2] of the same compound?
The Potency was “inactive”.
